The values below come from PubChem BioAssay (Tox21).

Records with an inconclusive call do not appear. Activity calls are given as the source filed them. Unless noted, the call rests on the fitted dose curve; in most records, active means well fitted curve in the direction sought with a large enough effect in the repeat runs; inconclusive means weak or mixed curves; inactive means no such curve, though single readings can be large; an effect the other way counts as inactive or inconclusive.
On the % scale 0 is the no-effect control and ±100 the full control effect.

Androgen receptor (Homo sapiens), sequence (P10275 whole entry, looked up): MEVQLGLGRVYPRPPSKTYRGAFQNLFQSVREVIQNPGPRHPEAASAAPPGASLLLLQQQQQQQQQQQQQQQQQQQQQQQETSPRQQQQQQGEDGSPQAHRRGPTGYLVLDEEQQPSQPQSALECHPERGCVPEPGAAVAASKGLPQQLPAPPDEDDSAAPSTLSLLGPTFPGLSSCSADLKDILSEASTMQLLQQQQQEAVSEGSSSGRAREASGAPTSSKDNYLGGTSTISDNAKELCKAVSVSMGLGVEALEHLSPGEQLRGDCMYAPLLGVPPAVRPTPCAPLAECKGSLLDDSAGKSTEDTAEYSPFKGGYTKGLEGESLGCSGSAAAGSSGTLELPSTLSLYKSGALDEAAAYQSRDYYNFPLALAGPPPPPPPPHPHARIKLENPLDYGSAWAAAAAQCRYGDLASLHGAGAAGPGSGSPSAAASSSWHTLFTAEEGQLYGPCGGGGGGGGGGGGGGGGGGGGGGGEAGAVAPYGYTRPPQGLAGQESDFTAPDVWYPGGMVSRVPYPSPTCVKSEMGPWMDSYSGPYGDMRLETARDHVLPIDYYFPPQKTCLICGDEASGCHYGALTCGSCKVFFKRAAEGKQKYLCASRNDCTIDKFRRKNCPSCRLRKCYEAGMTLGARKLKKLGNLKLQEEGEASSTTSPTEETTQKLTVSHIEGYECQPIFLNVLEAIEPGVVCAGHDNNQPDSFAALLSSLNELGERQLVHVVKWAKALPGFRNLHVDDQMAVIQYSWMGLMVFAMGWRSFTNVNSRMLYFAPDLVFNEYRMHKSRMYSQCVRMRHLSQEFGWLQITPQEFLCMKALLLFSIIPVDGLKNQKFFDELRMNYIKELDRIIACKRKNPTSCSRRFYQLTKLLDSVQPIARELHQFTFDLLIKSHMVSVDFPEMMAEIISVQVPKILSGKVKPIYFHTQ

Tested on in one test: not listed separately
The experiment in a line: qHTS assay to identify small molecule antagonists of the androgen receptor (AR) signaling pathway - cell viability counter screen (AID 743033; further: nearly all actives have a fitted effect of over 45% in size). The settings on record: AR-bla HEK293 viability, CellTiter-Glo luminescence, 16 h; series mostly up to 58.5 µM; activity change, negative = cytotoxicity: at the top concentration. A general note: In qHTS, concentration-response curves come from the screen itself.
Turning to `FC(F)(F)c1ccccc1`, the “activity change, negative = cytotoxicity” value is 4.63% (inactive).

`Cc1ccc([N+](=O)[O-])cc1Cl`: the “activity change, negative = cytotoxicity” value was 2.44% [at 78.9 µM] (inactive).

Take `NC(=O)Cc1cccc(C(=O)c2ccccc2)c1N`: the “activity change, negative = cytotoxicity” value is -1.42% (inactive).

`CN(C)CC[C@@H](c1ccc(Cl)cc1)c1ccccn1`: the “activity change, negative = cytotoxicity” value is -10.8% (inactive).

Regarding `COc1cc(C)ccc1C(C)C`, the “activity change, negative = cytotoxicity” value is 2.87% (inactive).

`CCCCC(CC)COC(=O)COc1cc(Cl)c(Cl)cc1Cl` (stereo not drawn): the “activity change, negative = cytotoxicity” value was 2.29% (inactive).

As for `CCOc1ccc(NC(N)=O)cc1`, the “activity change, negative = cytotoxicity” value is 4.24% (inactive).

With `C1CCOC1`, the “activity change, negative = cytotoxicity” value is -2.1% [at 78.9 µM] (inactive).

Regarding `C=Cc1ccccc1`, the molecule was called inactive.

For the molecule `Cc1c(C(=O)NCCO)[n+](=O)c2ccccc2n1[O-]`, the “activity change, negative = cytotoxicity” value was -9.74% (inactive).

Turning to `Cc1cc(S(=O)(=O)O)c(N)cc1Cl`, the “activity change, negative = cytotoxicity” value was 0.225% [at 78.9 µM] (inactive).

On to `CCc1nnc(NS(=O)(=O)c2ccc(N)cc2)s1`, for which the “activity change, negative = cytotoxicity” value is 6.3% (inactive).

Regarding `COc1ccc(Nc2ccc(OC)cc2)cc1`, the “activity change, negative = cytotoxicity” value is -2.24% [at 78.9 µM] (inactive).

Regarding `O=C(O[C@@H](C(=O)O)[C@@H](OC(=O)c1ccccc1)C(=O)O)c1ccccc1`, the “activity change, negative = cytotoxicity” value is 2.76% [at 78.9 µM] (inactive).

On to `C[C@@H]1CN(c2c(F)c(N)c3c(=O)c(C(=O)O)cn(C4CC4)c3c2F)C[C@H](C)N1`, for which the “activity change, negative = cytotoxicity” value is 2.34% (inactive).

With `NNS(=O)(=O)c1ccc(Oc2ccc(S(=O)(=O)NN)cc2)cc1`, the “activity change, negative = cytotoxicity” value was -0.927% (inactive).

For the molecule `Cc1ccsc1C(=CCCN1CCC[C@@H](C(=O)O)C1)c1sccc1C`, the “activity change, negative = cytotoxicity” value is 4.64% (inactive).

For the molecule `CN1CCN(c2c(F)cc3c(=O)c(C(=O)O)cn4c3c2SCC4)CC1`, the “activity change, negative = cytotoxicity” value was -19.8% (inactive).

Consider `CC(C)(C)C1CCCCC1=O` (stereo not drawn), for which the “activity change, negative = cytotoxicity” value is 13.4% (inactive).

Regarding `CC1(C)C(=O)N(Cl)C(=O)N1Br`, the “activity change, negative = cytotoxicity” value was 3.16% (inactive).

In the case of `Cc1c(N)cccc1N`, the “activity change, negative = cytotoxicity” value is 3.82% [at 78.9 µM] (inactive).

As for `CN(C)CCOc1ccccc1Cc1ccccc1`, the “activity change, negative = cytotoxicity” value was 1.06% (inactive).

Take `CC(C)C(=O)OCC(C)(C)C(O)C(C)C` (stereo not drawn): the “activity change, negative = cytotoxicity” value is -0.231% [at 78.9 µM] (inactive).

For the molecule `OCCN1CCN(CCO)CC1`, the “activity change, negative = cytotoxicity” value is 0.834% [at 78.9 µM] (inactive).

Take `CS(=O)(=O)c1ccc([C@@H](O)[C@@H](CF)NC(=O)C(Cl)Cl)cc1`: the “activity change, negative = cytotoxicity” value was 4.51% [at 27 µM] (inactive).

With `CCCCC1CCC(=O)O1` (stereo not drawn), the “activity change, negative = cytotoxicity” value is 7.06% (inactive).

With `NC/C=C/C(=O)O`, the “activity change, negative = cytotoxicity” value was -1.09% (inactive).

A further test has as its target Androgen receptor (Homo sapiens) (UniProt P10275). Briefly: qHTS assay to identify small molecule antagonists of the androgen receptor (AR) signaling pathway (AID 743035; active means well fitted inhibition curve with a large enough effect in the signal ratio in the repeat runs, not every such curve was filed as active; the % refers to the signal ratio). To be noted: HEK293 AR-UAS-bla, R1881-stimulated, beta-lactamase FRET, 16 h; series mostly up to 58.5 µM; activity change, negative = inhibition: at the top concentration. The essentials:
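Fluorescence from a beta-lactamase FRET substrate (LiveBLAzer B/G, 2 h, room temperature) measured inhibition of R1881-stimulated signaling in GeneBLAzer AR-UAS-bla HEK293 cells exposed to compound for 16 h at 37C.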
With `Cc1c(C(=O)NCCO)[n+](=O)c2ccccc2n1[O-]`, the “activity change, negative = inhibition” value was -4.27% (inactive).

`Cc1cc(S(=O)(=O)O)c(N)cc1Cl`: the “activity change, negative = inhibition” value was 2.14% [at 78.9 µM] (inactive).

For the molecule `Cc1ccsc1C(=CCCN1CCC[C@@H](C(=O)O)C1)c1sccc1C`, the “activity change, negative = inhibition” value was 16.5% (inactive).

A further test shares this target. Briefly: qHTS assay to identify small molecule agonists of the androgen receptor (AR) signaling pathway using the MDA cell line (AID 743040; further: nearly all actives have a fitted effect of over 20% in size). To be noted: MDA-kb2 AR-luc cells, MMTV luciferase, 16 h; series mostly up to 70.3 µM; activity change: at the top concentration. Put shortly: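 Cells plated, 5 h at 37C/0% CO2; compound or DMSO pinned; 16 h at 37C; ONE-Glo added; luminescence measured after 30 min at room temperature. Reporter line: MDA-kb2 with MMTV-luciferase responsive to AR and GR.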
With `Cc1c(C(=O)NCCO)[n+](=O)c2ccccc2n1[O-]`, the “activity change” value is 0.0486% (inactive).

Turning to `Cc1cc(S(=O)(=O)O)c(N)cc1Cl`, the “activity change” value was -2.03% [at 95 µM, active compounds read high] (inactive).

Turning to `Cc1ccsc1C(=CCCN1CCC[C@@H](C(=O)O)C1)c1sccc1C`, the “activity change” value was 7.79% (inactive).

Tested on in the next test: not listed separately
Briefly: qHTS assay to identify small molecule antagonists of the androgen receptor (AR) signaling pathway using the MDA cell line - cell viability counter screen (AID 743041; further: nearly all actives have a fitted effect of over 45% in size). The settings on record: MDA-kb2 viability, CellTiter-Fluor, 16 h, cells co-treated with R1881 androgen agonist; series mostly up to 70.3 µM; viability change, negative = cytotoxic: at the top concentration. The essentials: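 Cells were plated at 3,000 per well and left 5 h. Compounds in DMSO were then pinned in, followed by R1881. After 16 h at 37C, CellTiter-Fluor fluorescence gave viability.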
For the molecule `FC(F)(F)c1ccccc1`, the “viability change, negative = cytotoxic” value is -2.48% (inactive).

As to `Cc1ccc([N+](=O)[O-])cc1Cl`, the “viability change, negative = cytotoxic” value was 19.8% [at 95 µM] (inactive).

For `NC(=O)Cc1cccc(C(=O)c2ccccc2)c1N`, the “viability change, negative = cytotoxic” value is -3.31% (inactive).

As for `CN(C)CC[C@@H](c1ccc(Cl)cc1)c1ccccn1`, the “viability change, negative = cytotoxic” value is -23% (inactive).

Take `COc1cc(C)ccc1C(C)C`: the “viability change, negative = cytotoxic” value is 2.9% (inactive).

For the molecule `CCCCC(CC)COC(=O)COc1cc(Cl)c(Cl)cc1Cl` (stereo not drawn), the “viability change, negative = cytotoxic” value was -2.03% (inactive).

Take `CCOc1ccc(NC(N)=O)cc1`: the “viability change, negative = cytotoxic” value is -4.06% (inactive).

With `C1CCOC1`, the “viability change, negative = cytotoxic” value was 11.8% [at 95 µM] (inactive).

On to `C=Cc1ccccc1`, for which the Potency result is “inactive”.

Turning to `CC1CN(c2ccccc2)NC1=O` (stereo not drawn), the “viability change, negative = cytotoxic” value is 7.77% (inactive).

In the case of `Cc1c(C(=O)NCCO)[n+](=O)c2ccccc2n1[O-]`, the “viability change, negative = cytotoxic” value is 0.219% (inactive).

Turning to `NC1=NCC2c3ccccc3Cc3ccccc3N12` (stereo not drawn), the “viability change, negative = cytotoxic” value is -2.78% (inactive).

For the molecule `CCc1nnc(NS(=O)(=O)c2ccc(N)cc2)s1`, the “viability change, negative = cytotoxic” value is 4.11% (inactive).

Take `O=C(O[C@@H](C(=O)O)[C@@H](OC(=O)c1ccccc1)C(=O)O)c1ccccc1`: the “viability change, negative = cytotoxic” value is 0.748% [at 95 µM] (inactive).

`CCCCC(=O)O[C@]1(C(=O)CO)[C@H](C)C[C@H]2[C@@H]3CCC4=CC(=O)C=C[C@]4(C)[C@@]3(F)[C@@H](O)C[C@@]21C`: the “viability change, negative = cytotoxic” value was -1.04% (inactive).
